Experimental findings from PubChem BioAssay AID1345085 (National Center for Advancing Translational Sciences (NCATS), 2018) are described below.

Structures are written as SMILES. Results filed as inconclusive are left out. A number with no mark means an inactive call. The source made the active and inactive calls. Calls come from the whole dose curve; as a rule, active = well fitted cell-killing curve with a large enough effect; inconclusive = small, poorly fitted or top-dose-only effect, or effect the other way; inactive = no such curve, though single readings can be large or run the other way.
% is set by controls: 0 for no effect and ±100 for the full control effect; potency is the fitted concentration of half-maximal effect.

This test concerns CASKI. Put plainly: Confirmatory qHTS for gynecologic anti-cancer compounds from libraries of approved drugs and bioactive compounds. Note: nearly all actives have a fitted effect of over 55% in size. The note with it: gynecologic cancer cell panel viability, ATPlite luminescence, 48 h; series mostly up to 57.6 µM; activity change, negative = viability loss: at the top concentration. The procedure, abridged: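 1,000 cells/well; 16 h pre-incubation 37 C, 5% CO2; pin-transferred cpd in DMSO, 11 conc (1:3), 57.5 uM–0.977 nM; 48 h; ATPlite, 15 min RT; luminescence → IC50.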
On to `O=C(NOCC1CC1)c1ccc(F)c(F)c1Nc1ccc(I)cc1Cl`, for which the Potency was 21.7 µM (active).

Take `O=C1Cc2cc(CCN3CCN(c4nsc5ccccc45)CC3)c(Cl)cc2N1`: the “activity change, negative = viability loss” value is 1.02%.

For `CNC(=O)c1ccccc1Nc1nc(Nc2ccc(N3CCOCC3)cc2OC)ncc1Cl`, the Potency was 6.11 µM (active).

Consider `CCCC(=O)O[C@]1(C(=O)CCl)[C@@H](C)C[C@H]2[C@@H]3CCC4=CC(=O)C=C[C@]4(C)[C@@]3(F)C(=O)C[C@@]21C`, for which the Potency was 30.6 µM (active).

On to `CN(C)/N=N/c1nc[nH]c1C(N)=O`, for which the “activity change, negative = viability loss” value is -20.5%.

In the case of `COc1cc2c(Oc3ccc(-c4cnc(Nc5ccc(F)cc5)n(C)c4=O)cc3F)ccnc2cc1OCCCN1CCOCC1`, the “activity change, negative = viability loss” value is -12.5%.

With `Cc1cc(Nc2cc(N3CCN(C)CC3)nc(Sc3ccc(NC(=O)C4CC4)cc3)n2)n[nH]1`, the “activity change, negative = viability loss” value is -30.6%.

Consider `COC(C(=O)N1Cc2[nH]nc(NC(=O)c3ccc(N4CCN(C)CC4)cc3)c2C1)c1ccccc1` (centres undefined), for which the Potency was 7.69 µM (active).

As for `c1nc2nc(Nc3ccc(N4CCOCC4)cc3)nc(NC3CCCCC3)c2[nH]1`, the Potency was 7.49 µM (active).

As to `Cn1c(=O)c(-c2c(Cl)cccc2Cl)cc2cnc(Nc3cccc(C(=O)O)c3)nc21`, the Potency was 3.06 µM (active).

As for `Cc1csc(NC(=O)c2sc3nc4c(c(C(F)(F)F)c3c2N)CCC4)n1`, the Potency was 5.44 µM (active).

Take `O=C(Nc1cn[nH]c1-c1nc2ccc(CN3CCOCC3)cc2[nH]1)NC1CC1`: the Potency is 2.73 µM (active).

Turning to `FC(F)(F)c1ccc(/C=C/c2nc(COc3ccc(CCCCn4ccnn4)cc3)co2)cc1`, the Potency is 0.137 µM (active).

`Cn1cc(-c2ccc3ncc(Cc4ccc5ncccc5c4)n3n2)cn1`: the “activity change, negative = viability loss” value was 11.8%.

Take `CCCCc1oc2ccc(NS(C)(=O)=O)cc2c1C(=O)c1ccc(OCCCN(CCCC)CCCC)cc1`: the Potency is 27.3 µM (active).

Regarding `CC[C@@]1(O)C(=O)OCc2c1cc1n(c2=O)Cc2c-1nc1ccccc1c2/C=N/OC(C)(C)C`, the Potency was 0.153 µM (active).

For the compound `O=C1c2c(O)ccc(O)c2C(=O)c2c(NCCNCCO)ccc(NCCNCCO)c21`, the Potency was 7.69 µM (active).

`COc1ccc(-c2cc3nccn3c(Nc3ncccc3C(N)=O)n2)cc1OC`: the “activity change, negative = viability loss” value was 1.41%.

`CC(=O)OC12COC1CC(O)C1(C)C(=O)C(O)C3=C(C)C(OC(=O)C(O)C(NC(=O)OC(C)(C)C)c4ccccc4)CC(O)(C(OC(=O)c4ccccc4)C21)C3(C)C` (centres undefined): the “activity change, negative = viability loss” value was 9.99%.

Take `Cc1cc(Nc2nc(N[C@@H](C)c3ccc(F)cc3)c(C#N)cc2F)n[nH]1`: the Potency was 13.7 µM (active).

`COc1cc(F)c(F)c(Nc2ccc(I)cc2F)c1NS(=O)(=O)C1(CC(O)CO)CC1` (centres undefined): the “activity change, negative = viability loss” value is -27.6%.

Take `C[C@]12CCC(=O)C=C1[C@@H]1C[C@@H]1[C@H]1[C@@H]3[C@@H]4C[C@@H]4[C@@]4(CCC(=O)O4)[C@@]3(C)CC[C@@H]12`: the “activity change, negative = viability loss” value was -4.75%.

For `Nc1nccc(Oc2ccc(NC(=O)c3c[nH]cc(-c4ccc(F)cc4)c3=O)cc2F)c1Cl`, the Potency is 12.2 µM (active).

On to `O=C(CCCCCCC(=O)Nc1ccccc1)NO`, for which the Potency was 12.2 µM (active).

On to `O=c1c2ccccc2nc2n1CCc1c-2[nH]c2ccccc12`, for which the “activity change, negative = viability loss” value is -1.84%.

In the case of `Cn1cnc([N+](=O)[O-])c1Sc1ncnc2nc[nH]c12`, the Potency is 6.85 µM (active).

As for `Cc1c(C)n(Cc2ccc(-c3ccccc3C(=O)O)cc2)c2ccc(C(=O)N[C@@H](C)c3ccc([N+](=O)[O-])cc3)cc12`, the “activity change, negative = viability loss” value was 9.23%.

Consider `CCc1c2c(nc3ccc(OC(=O)N4CCC(N5CCCCC5)CC4)cc13)-c1cc3c(c(=O)n1C2)COC(=O)[C@]3(O)CC`, for which the Potency was 19.3 µM (active).

In the case of `CN1CCN(Cc2ccc(NC(=O)Nc3ccc(Oc4cc(NC(=O)C5CC5)ncn4)cc3)cc2C(F)(F)F)CC1`, the Potency was 0.611 µM (active).

Regarding `CC(C)n1nc(-c2cc3cc(O)ccc3[nH]2)c2c(N)ncnc21`, the Potency is 8.63 µM (active).

`Cc1cnc(Nc2cccc(CN3CCOCC3)c2)nc1Nc1cccc(S(=O)(=O)NC(C)(C)C)c1`: the Potency is 15.3 µM (active).

In the case of `Cc1cnc(Nc2ccc(CN3CCOCC3)cc2)nc1Nc1cccc(S(=O)(=O)NC(C)(C)C)c1`, the Potency was 4.85 µM (active).

Take `CC(Oc1cc(-n2cnc3ccc(CN4CCN(C)CC4)cc32)sc1C(N)=O)c1ccccc1C(F)(F)F` (centres undefined): the Potency was 13.7 µM (active).

Regarding `CCC1=CC2CN(C1)Cc1c([nH]c3ccccc13)[C@@](C(=O)OC)(c1cc3c(cc1OC)N(C)[C@H]1[C@@](O)(C(=O)OC)[C@H](OC(C)=O)[C@]4(CC)C=CCN5CC[C@]31[C@@H]54)C2` (some centres undefined), the “activity change, negative = viability loss” value is -2.39% [at 19.5 µM].
